The supplement of paper PMC11150407
About 180 (8.6%) of roughly 2,100 compounds showed an effect of 50% or more. This excerpt belongs to a sample that is enriched for strong results.

system: MOLM1 and UCSD/AML1 (averaged); test: cell viability relative to DMSO control (POC); higher = less growth inhibition; settings: 1 µM; 72 h
Experimental: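 Primary viability screen in the 3q26 EVI1-high AML cell lines MOLM1 and UCSD/AML1 (1.5e3 cells/well, 384-well), compounds at 1 uM for 72 h. ATP CellTiter-Glo read-out given as percent of viable cells over DMSO control (POC), averaged over duplicates. DMSO was the negative control and 5 uM etoposide the positive control. This mapping covers the MicroSource Spectrum and Selleck anticancer libraries (drug names).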

Compound	cell viability [%]
COc1cc(OC)c2c(=O)cc(-c3ccccc3)oc2c1	90.2
C/C1=C\CCC(=O)C2CC(C)(C)C2CC1 (stereo not drawn)	93.3
Cc1cc(O)c2c(c1O)C(=O)c1c(O)cc(C)c(O)c1C2=O	94.1
COc1c2ccoc2cc2oc(C)cc(=O)c12	104
Cn1cnc2c(F)c(Nc3ccc(Br)cc3Cl)c(C(=O)NOCCO)cc21 [AZD6244 (Selumetinib)]	15.5
C#CCCCCCCCCCCCC(O)CC(O)CO (stereo not drawn)	55.1
CC1(C)C=Cc2cc3ccc(=O)oc3cc2O1	107
CN(C)CC(=O)OC[C@@H](O)[C@@H](O)[C@H](O)[C@@H](O)C(=O)O	108
CNCc1ccc(-c2[nH]c3cc(F)cc4c3c2CCNC4=O)cc1	89.1
Nc1c2ccccc2nc2ccccc12	65
CC(C)Cn1cnc2c(N)nc3ccccc3c21 [Imiquimod]	47.9
CCCCOc1ccc(CC(=O)NO)cc1	115
CCCCCCCCc1ccc(CCC(N)(CO)CO)cc1 [Fingolimod (FTY720)]	76.7
CCCCCCCCCc1ccc(OCCOCCOCCOCCOCCOCCOCCOCCOCCO)cc1	37.9
COc1ccc2c(c1)OC1(O)COc3cc(OC)c(OC)cc3C1=C2 (stereo not drawn)	102
CC1=CCc2c(cc3oc(C)cc(=O)c3c2O)OC1	90.4
CCC(=O)O[C@H]1CC[C@H]2[C@@H]3CCc4cc(O)ccc4[C@H]3CC[C@]12C	95.4
CS(=O)(=O)Nc1ccc([N+](=O)[O-])cc1Oc1ccccc1	96.7
COc1cc(NS(C)(=O)=O)ccc1Nc1c2ccccc2nc2ccccc12	12.8
CC(=O)Oc1cc(C)c2c(c1C=O)Oc1c(c(C)c(OC(C)=O)c3c1C(OC(C)=O)OC3=O)OC2=O (stereo not drawn)	106
CC1(C)C[C@@H]2C(=O)CC[C@H]3O[C@]3(C)CC[C@H]21	104
CC(=O)O[C@@H]1C=C[C@]2(C)C(C[C@@H](OC(C)=O)[C@]3(C)C4=CC(=O)O[C@H](c5ccoc5)[C@@]4(C)CCC23)C1(C)C (stereo partly drawn)	94.4
COc1ccc(-c2cc(=O)c3c(OC(C)=O)cc(OC(C)=O)cc3o2)cc1	96.9
Oc1ccc([C@H]2Oc3cc(O)cc(O)c3C[C@H]2O)cc1	102

Compound	cell viability [%]
Nc1c2c(nc3ccccc13)CCCC2	105
CCCCCCc1ccc(O)cc1O.Nc1c2ccccc2nc2ccccc12	46.4
CCCCCCc1ccc(O)cc1O	98.6
CC(=O)O[C@@H]1CC(=O)[C@@]2(C)C(CC(=O)[C@]3(C)C2CC[C@@]2(C)[C@H](c4ccoc4)OC(=O)C4OC423)C1(C)C (stereo partly drawn)	100
O=c1oc2ccccc2c(O)c1Cc1c(O)c2ccccc2oc1=O	98.1
O=C(/C=C/c1cccc(S(=O)(=O)Nc2ccccc2)c1)NO [Belinostat (PXD101)]	1.86
O=C(O)/C=C/c1ccccc1	105
O=C(O)/C=C/C=C/c1ccccc1	121
COc1ccc2c(c1)OCc1c-2oc2cc(OC)ccc12	99
O=C(Nc1ccc(OC(F)(F)F)cc1)c1sccc1NCc1ccnc2ccccc12	64.7
COc1ccc2c(c1)O[C@@H]1COc3cc(OC)c(OC)cc3[C@@H]1C2=O	102
C=C(C)[C@@H]1CC=C(CO)CC1	88.1
Cc1cc(=O)oc2cc(O)c(O)cc12	98.5
Nc1ncnc2c1ncn2[C@@H]1O[C@H](CO)[C@@H](O)[C@H]1O	105
OC[C@H]1O[C@@H](n2cnc3c(NCc4ccco4)ncnc32)[C@H](O)[C@@H]1O	5.88
Nc1ncnc2c1ncn2[C@@H]1O[C@H](CO)[C@@H](O)[C@@H]1O	93.9
CC(C)CCCC(C)C1CCC2C3=CCC4CC(O)CCC4(C)C3CCC21C (stereo not drawn)	93
COC(=O)CC[C@@H](C)[C@H]1CC[C@H]2[C@@H]3CC[C@@H]4C[C@H](O)CC[C@]4(C)[C@H]3C[C@H](O)[C@]12C	97.4
N=C(N)NCCCCNC(=N)N	102
COc1ccc(-c2coc3c(O)c(O)c(OC)cc3c2=O)cc1	111
COc1c(O)cc2c(-c3ccccc3)cc(=O)oc2c1OC	92.8
CCCSc1ccc2[nH]c(NC(=O)OC)nc2c1	12.4
COC(=O)Nc1nc2cc(Sc3ccccc3)ccc2[nH]1	41.9
COC(=O)[C@@H]1OC(=O)C2OC23[C@@]1(C)CCC1[C@]2(C)C(C[C@@H](O)[C@]13C)C(C)(C)[C@H](OC(C)=O)C[C@@H]2OC(C)=O (stereo partly drawn)	111
